Screen size: about 63,000 compounds; about 75 (0.1%) were called active. No stated cut-off is given here; in the data, active means inhibition above about 21%; inactive means the rest. The list comes from a sample in which actives are over-represented; it also holds similar structures and randomly drawn compounds.

These results are taken from PubChem BioAssay AID453 (PCMD, 2006).

For the test, the target named is Cathepsin B (Homo sapiens) (UniProt P07858). The experiment in a line: blockers of cathepsin B proteolysis – biochemical, fluorogenic substrate, primary screen (AID 453).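 Further: 0% = enzyme with no compound and 100% = no enzyme blank.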 The note with it: purified cathepsin B, fluorescence, stronger effect = higher value,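 tested at 10 µM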.
One may read the inhibition as the drop in the measured response relative to a control, in per cent. As to `CC(=O)N(CN1C(=O)C2CC=CCC2C1=O)c1cccc(Cl)c1` (stereo not drawn), the inhibition was -3.62% (inactive).
In the case of `CCCCSc1nc2c(c(=O)n1CC)SC(C)C2` (stereo not drawn), the inhibition was -3.44% (inactive).
In the case of `CC(=O)Oc1cc2c(C(=O)NCCN3CCOCC3)c(C)oc2c2ccccc12`, the inhibition is -1.15% (inactive).
Turning to `COC(=O)c1ccccc1NC(=O)CN(Cc1ccccc1)S(C)(=O)=O`, the inhibition was -3.25% (inactive).
Next, `CCCCCC(=O)Nc1ccc2oc(-c3ccncc3)nc2c1`: -2.27% (inactive); `O=S(=O)(NCCOc1cccc2cccnc12)c1ccc(F)cc1`: -0.09% (inactive).
Next, `CCOC(=O)c1c(C)nc(-c2ccccc2)nc1NC(=O)C(C)C`: -1.86% (inactive).
On to `CN(CCC#N)c1ncnc2scc(-c3ccccc3)c12`, for which the inhibition was -3.88% (inactive).
As to `Cn1c(=O)c2c(nc(Br)n2CCSc2nc3ccccc3o2)n(C)c1=O`, the inhibition was -0.32% (inactive).
With `CCCCc1nc2ccccc2c(=O)n1NC(=O)c1c(O)c2cccc3c2n(c1=O)CC3` the figure was -2.29% (inactive); with `O=C(O)C1CCN(S(=O)(=O)N2CCOCC2)CC1`, 4.13% (inactive); with `CC(=O)Nc1nonc1-c1nc2ccccc2n1Cc1ccccn1`, -4.81% (inactive).
Consider `CC(NC(=O)CN1CCN(Cc2ccc(Cl)cc2)C1=O)c1ccc2c(c1)OCCO2` (stereo not drawn), for which the inhibition was 0.3% (inactive).
On to `CCCC(=O)N1CCc2[nH]c3ccccc3c2C1`, for which the inhibition is 0.39% (inactive).
As to `CCCC(=O)N1c2ccc(-c3csc(N)n3)cc2CC1C` (stereo not drawn), the inhibition was 1.69% (inactive).
Next, `COCCCN1C(=O)C(=O)/C(=C(/O)c2ccc3c(c2)CC(C)O3)C1c1cccnc1` (stereo not drawn): 0.25% (inactive); `Cc1onc(-c2ccccc2)c1C(=O)N1CCOCC1`: 6.53% (inactive); `O=C(CN1CCOc2ccccc21)N1CCC(Cc2ccccc2)CC1`: 0.85% (inactive).
With `O=C(C1=C(O)C(=O)N(Cc2ccccc2)C1c1cccnc1)c1ccco1` (stereo not drawn) the figure was -2.37% (inactive); with `Cc1ccc(C(=O)Nc2ccc3c(c2)OCO3)cc1S(=O)(=O)N1CCCCC1`, 49.6% (active).
In the case of `COc1ccc(Cc2nnnn2CC(=O)O)cc1`, the inhibition is -2.08% (inactive).
`COc1cc(C2C(C(=O)c3ccc(C)o3)=C(O)C(=O)N2CCc2ccccc2)ccc1O` (stereo not drawn): the inhibition is 4.77% (inactive).
`NC(=O)CSc1c[nH]c2ccccc12`: the inhibition is 0.81% (inactive).
Next, `CCOC(=O)CCc1c(C)c2ccc(OCc3nn[nH]n3)c(C)c2oc1=O`: 1.69% (inactive); `O=C(O)CCC(=O)NCc1ccc2[nH]c3c(c2c1)CCCC3`: 3.83% (inactive); `COc1ccc(CCNC(=O)CSc2nnc(-c3cccc(F)c3)o2)cc1OC`: 1.18% (inactive).
For the compound `N#CCCN(CCC#N)c1nnc(-c2ccccc2)s1`, the inhibition is 1.65% (inactive).
With `CCOC(=O)[C@H]1CCC[C@@H](NS(=O)(=O)c2ccc(NC(C)=O)cc2)C1` the figure was 1.14% (inactive); with `Cc1ccc2oc(=O)c3cnn(CC(=O)N4CCN(c5ccccn5)CC4)c3c2c1`, 3.28% (inactive); with `CCC(=O)c1ccc(OCC(O)CN2C(=O)NC(C)(C)C2=O)cc1` (stereo not drawn), 2.56% (inactive).
For the compound `CCOC(=O)c1[nH]c2ccccc2c1N=C(C)N(CC)CC`, the inhibition was -1.09% (inactive).
Regarding `Nc1nonc1-c1nc2ccccc2n1Cc1ccc(F)cc1`, the inhibition was 73.1% (active).
Next, `COc1ccc2c(c1)C(C)=CC(C)(C)N2C(=O)CNCc1ccc2c(c1)OCO2`: 0.73% (inactive); `CCC(=O)c1ccc(OCC(O)CN2CC(C)OC(C)C2)cc1` (stereo not drawn): 1.68% (inactive).
As for `Cc1ccc(C(=O)NCC(=O)O)cc1S(=O)(=O)N1CCCCC1`, the inhibition is 6.73% (inactive).
Next, `C/C(=C(\C#N)C(=O)NCCCN1CCOCC1)N(C)C`: 2.66% (inactive); `O=C(Nc1ccc2c(c1)nc1n2CCCCC1)c1cc(S(=O)(=O)N2CCOCC2)ccc1Cl`: -1.57% (inactive); `c1ccc(-n2ncc3c2ncn2c(CSc4nc5ccccc5s4)nnc32)cc1`: -2% (inactive).
Regarding `O=C1N(Cc2ccc3c(c2)OCO3)c2ccccc2C1(O)c1c[nH]c2ccccc12` (stereo not drawn), the inhibition was -2.6% (inactive).
Take `CN(C)/C=C1\C=C(c2ccccc2)OC1=O`: the inhibition is 6.09% (inactive).
For the compound `CCCc1nc2c3cnn(-c4cccc(Cl)c4)c3ncn2n1`, the inhibition was -2.64% (inactive).
For the compound `CC(C)OC(=O)C(C#N)c1nc2ccccc2nc1N1CCN(Cc2ccc3c(c2)OCO3)CC1` (stereo not drawn), the inhibition is 0.39% (inactive).
As for `O=C(CN1CCOCC1)Nc1ccc(NC(=O)CN2CCOCC2)c(Cl)c1`, the inhibition was 1.81% (inactive).
As to `O=C1Nc2ccccc2C12Nc1ccccc1S2` (stereo not drawn), the inhibition was -3.59% (inactive).
Consider `C=C(C)CSc1nc(N)c2c3c(sc2n1)CCC3`, for which the inhibition was -1.31% (inactive).
In the case of `CC(C)Oc1ccc(C(=O)Nc2cc(=O)n(C)c(=O)n2C)cc1`, the inhibition is -1.53% (inactive).
On to `CC(C)c1nc(N2CCOCC2)c(C#N)c2c1COC(C)(C)C2`, for which the inhibition is 1.28% (inactive).
Next, `Nc1nonc1-c1nc2ccccc2n1CCC(=O)O`: 7.32% (inactive).
